# The supplement of paper PMC10338343
# ± gives the standard deviation. Over roughly 3,000 sequences, “pre-steady-state target cleavage rate” has its median near 0.0079; the highest 2% begin near 0.2. This is one part of a sample in which the highest values are shown more often than they occur.
# System: MILI (PIWIL2) piRISC loaded with piRNA #2 (26 nt)
# Experiment: pre-steady-state target cleavage rate (min^-1); MIWI and MILI are mouse PIWI proteins and EfPiwi is from a freshwater sponge; tags in brackets are library labels; higher = faster piRNA-guided slicing of the target
# Conditions: guide: piRNA #2 5'p-UUAGGUAACCCAGUAGAUCCAGAGGA; auxiliary factor: 500 nM mouse GTSF1
# Protocol: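 Cleave-'n-Seq: a library of target RNAs (target site embedded in constant flanks, ACAGCATTCCGCGTTAGTGATATCCG... 5' flank; DNA-blocked outside the site) at 0.1 nM was incubated with 1 nM active mouse MILI or MIWI piRISC (synthetic 5'-monophosphorylated piRNA guide) with or without 500 nM mouse GTSF1 at 33 °C for 1 min to 16 h. Uncleaved targets were sequenced and normalised to non-target controls, and the pooled three trials were fitted to a burst-and-steady-state model to give the pre-steady-state cleavage rate (min^-1; k3 is constrained to at most 1e-4). Sequence is the target site only; target names encode pairing extent (gX:gY) and contiguous / 1-mismatch / 2-mismatch / bulge geometry. Fits with R² ≤ 0 are excluded.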
row,Sequence,pre-steady-state target cleavage rate
1,CUUAUCCUCUGGAUCUACUGGGAUAGCUAA,0.0182 ± 0.0088
2,CUUAUCCUCUGGUUCUUCUGGGUUACCUAA,0.338 ± 0.088
3,CUUAAGGUCUGGGUCUACUGGGUUACCUAA,0.0913 ± 0.015
4,CUUAAGCUCAGGAUCUACUGCGUUACCUAA,0.0105 ± 0.0058
5,CUUAAGGUCAGGAUCUACUGGGUUACCUUA,0.0166 ± 0.0094
6,CUUAAGCCCUGGAUCUACUGGGUUACCUAA,0.202 ± 0.041
7,CUUAACCACUGGUUCUACUGGGUUACCUAA,0.112 ± 0.019
8,CUUAUCCUCUGGAUCUACUGGGGUUACCUAA,0.0435 ± 0.012
9,CUUAUCCUCUCCUUCUACUGGGUUACCUAA,0.106 ± 0.023
10,CUUAACCUCUGGAUCUACUGGGUUUCCUUA,0.225 ± 0.066
11,CUUAACCUCUGGAUCUACUGGGUUUACCUAA,0.0817 ± 0.019
12,CUUAUCCUCUGGUUCUACUGCGUUACCUAA,0.0261 ± 0.0078
13,CUUAUCCUCUGUAUCUACUGGGUUACCUAA,0.0865 ± 0.015
14,CUUAUCCUCUGGAACUACUGGGUAACCUAA,0.0599 ± 0.022
15,CUUAUCCUCUCGAUCUACUGGGUUACCAAA,0.13 ± 0.025
16,CUUAAGCUCUGGAUCUUCUGGGUUUCCUAA,0.0561 ± 0.017
17,CUUAACCUCUGGAUCUACGGGGUUACCUAA,0.0813 ± 0.012
18,CUUAAGGUCUGGAUCUACUGGGAAACCUAA,0.0107 ± 0.0055
19,CUUAAGCUCUGGUUCUACUGGGUUACCUUA,0.126 ± 0.036
20,CUUAACCUCUGGCUCUACUGGGUUACCUAA,0.8 ± 0.2
21,CUUAUCCUCUGGAUCUUCUGGGUUACCUAA,0.105 ± 0.019
22,CUUAGCCUCUGGAUCUACUGGGUUACCUAA,0.218 ± 0.05
23,CUUAACCUCUGGAUCUCUGGGUUACCUAA,0.00889 ± 0.0054
24,CUUAAGCUCUGGAUCUACUGGGUUUGCUAA,0.144 ± 0.031
25,CUUAAGCUCUGGAUGUAGUGGGUUACCUAA,0.061 ± 0.011
26,CUUAUCCUCUGGAUCUACUGGGUUACGUAA,0.0586 ± 0.014

row,Sequence,pre-steady-state target cleavage rate
1,CUUAACCUCUGGUUCUACUGGGUUACCUAA,0.141 ± 0.031
2,CUUAUCCUGCUGGAUCUACUGGGUUACCUAA,0.0776 ± 0.018
3,CUUAACCUCUGGAGCUACUGGGUUACCUAA,0.226 ± 0.049
4,CUUAACCUCUGGAUCUAGUGGGAUACCUAA,0.0146 ± 0.0055
5,CUUAACCUCUGGAGUCUACUGGGUUACCUAA,0.135 ± 0.031
6,CUUAAGCCUGGAUCUACUGGGUUACCUAA,0.104 ± 0.026
7,CUUAACCUCUGGACCUACUGGGUUACCUAA,0.0796 ± 0.023
8,CUUAACCUCUGGAUCUACUGGGUUUCGUAA,0.128 ± 0.044
9,CUUAUCCUCUGGUUGUACUGGGUUACCUAA,0.151 ± 0.031
10,CUUAUCCUCUGGAUGUACUGGGUAACCUAA,0.0198 ± 0.0082
11,CUUAUCCUCUGGAUCUCCUGGGUUACCUAA,0.459 ± 0.18
12,CUUAAGCUCUGCAUCUACUGGGUUACGUAA,0.0499 ± 0.016
13,CUUAACCUCUGGUUCUACUGGGUUACCAAA,0.134 ± 0.037
14,CUUAACCUCUGCAUCUACUGGGUUUCCUAA,0.14 ± 0.059
15,CUUAUCCUCUGGAUCUACUGGGUAACCUAA,0.0929 ± 0.021
16,CUUAAGCUCUGGUAUCUACUGGGUUACCUAA,0.15 ± 0.038
17,CUUAACCUCUGGAUUACUGGGUUACCUAA,0.0792 ± 0.024
18,CUUAACCUCUGGAUCUACUGGGUUACCUAA [g2:g25:cont:t1A],0.101 ± 0.02
19,CUUAUCCUCUGGAUGUACUGGGUUACCUAA,0.108 ± 0.022
20,CUUAAGCUCUGGAUCUACUGGGUUAGCUAA,0.094 ± 0.018
21,CUUAACCUCUGGAUCUCCUGGGUUACCUAA,0.213 ± 0.084
22,CUUAUCCUCUGGUUCUACUGGGUUACCUUA,1.12 ± 0.39
23,CUUAUCCUCUGGUUCUACUGGGAUACCUAA,0.188 ± 0.078
24,CUUAACCUCAGCAUCUACUGGGUUACCUAA,0.111 ± 0.027
25,CUUAUCCUCUGGAACUACUGGGUUACCAAA,0.13 ± 0.044
26,CUUAACCUCUGGAUCUACUGGGUUAACCUAA,0.115 ± 0.024

row,Sequence,pre-steady-state target cleavage rate
1,CUUAUACUCUGGAUCUACUGGGUUACCUAA,0.0651 ± 0.014
2,CUUAUACCUCUGGAUCUACUGGGUUACCUAA,0.251 ± 0.058
3,CUUAAGGUCUGCAUCUACUGGGUUACCUAA,0.0733 ± 0.018
4,CUUAACCUCUGGGAUCUACUGGGUUACCUAA,0.168 ± 0.03
5,CUUAUCCUCAGCAUCUACUGGGUUACCUAA,0.271 ± 0.06
6,CUUAAGCUCUGGAUCUACUGGGUUCCCUAA,0.0477 ± 0.017
7,CUUAAGCACUGGAUCUACUGGGUUACCUAA,0.113 ± 0.02
8,CUUAUGCUCUGGAUCUACUGGGUAACCUAA,0.0539 ± 0.012
9,CUUAAGGAGAGGAAUCUACUGGGUUACCUAA,0.00399 ± 0.0036
10,CUUAUCCUCUGGAACUACUGGGUUAGCUAA,0.0654 ± 0.021
11,CUUAACCUCUGGAUCUACUGGGUUACCAUAA,0.13 ± 0.03
12,CUUAACACUCUGGAUCUACUGGGUUACCUAA,0.0824 ± 0.024
13,CUUAUCCUCUGGAGCUACUGGGUUACCUAA,0.238 ± 0.052
14,CUUAACCUCUGGUUCAACUGGGUUACCUAA,0.117 ± 0.035
15,CUUAUCCUCUGGAUCUACUGGGUUAGCUAA,0.129 ± 0.025
16,CUUAAGGAGUAGGAUCUACUGGGUUACCUAA,0.00494 ± 0.0041
17,CUUAAGGUGUGGAUCAACUGGGUUACCUAA,0.014 ± 0.0076
18,CUUAAGCUCUGGAUCUACUGGGUUUCGUAA,0.0193 ± 0.0086
19,CUUAAGGAGACCUAGUACGGGUUACCUAA,< 0.0001
20,CUUAUCCUCUGGUAGUACUGGGUUACCUAA,0.103 ± 0.035
21,CUUAAGCUCUGGAUCUACUGGGUGUACCUAA,0.0345 ± 0.0091
22,CUUAAGGAGACCUAGAUCUGGGUAACCAAA,< 0.0001
23,CUUAAGGUCUGGAUCUACUGGGUUUACCUAA,0.0618 ± 0.011
24,CUUAUCCUCUGGAACUACUGGGUUACCUUA,0.266 ± 0.073
25,CUUAAGCUCUCGAUCUACUGGGUUACCUAA,0.113 ± 0.019
26,CUUAUCCUCUGGUUCUACUGGGUUUCCUAA,2.2 ± 1.7
